Assay results: PubChem BioAssay (NCI)
This is part of a sample that, as a whole, favours compounds with a hit. Of some 83,000 tested, about 20% had one in any assay.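 In brief: 96-well plates, 48 h treatment, single concentration, percent growth endpoint.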 The source made the active and inactive calls. The calls were made as follows: active = growth percent below 10; inactive = the rest.

Tests used:
Experiment in all cases: NCI-60 one-dose screen, 48 h (100 = growth as untreated, 0 = no growth, -100 = all killed)
SK-MEL-2 melanoma = conditions: 10 µM unless noted
EKVX NSCLC = conditions: 10 µM unless noted
SN12C renal = conditions: 10 µM unless noted
UO-31 renal = conditions: 10 µM unless noted
TK-10 renal = conditions: 10 µM unless noted
ACHN renal = conditions: 10 µM unless noted
CAKI-1 renal = conditions: 10 µM
A498 renal = conditions: 10 µM unless noted
CCRF-CEM leukemia = conditions: 10 µM unless noted
MOLT-4 leukemia = conditions: 10 µM unless noted
SR leukemia = conditions: 10 µM unless noted
RPMI-8226 leukemia = conditions: 10 µM unless noted
OVCAR-8 ovarian = conditions: 10 µM unless noted
OVCAR-5 ovarian = conditions: 10 µM unless noted
OVCAR-4 ovarian = conditions: 10 µM unless noted
SK-OV-3 ovarian = conditions: 10 µM unless noted
IGROV1 ovarian = conditions: 10 µM unless noted
OVCAR-3 ovarian = conditions: 10 µM unless noted
HS 578T breast = conditions: 10 µM unless noted
NCI/ADR-RES ovarian = conditions: 10 µM unless noted

Measured: growth

O=C(CCCCCCN1CC(=O)N2[C@@H](c3cccc(Br)c3)c3[nH]c4ccccc4c3C[C@H]2C1=O)NO
active: IGROV1 ovarian 2.39% | OVCAR-3 ovarian 6.19%
inactive: SK-MEL-2 melanoma 33.5% | EKVX NSCLC 54.8% | SN12C renal 44.7% | UO-31 renal 46.2% | TK-10 renal 28.1% | ACHN renal 73.4% | CAKI-1 renal 23.1% | A498 renal 49.4% | CCRF-CEM leukemia 14.9% | MOLT-4 leukemia 12.4% | SR leukemia 37.4% | RPMI-8226 leukemia 13.4% | OVCAR-8 ovarian 24.9% | OVCAR-5 ovarian 29% | OVCAR-4 ovarian 48.9% | SK-OV-3 ovarian 13.9% | HS 578T breast 61.4% | NCI/ADR-RES ovarian 91.9%

CN1C(=O)N(C)C2Nn3c(s/c(=C\c4ccccn4)c3=O)=NC21 (stereo not drawn)
inactive: SK-MEL-2 melanoma 102% | EKVX NSCLC 99.7% | SN12C renal 104% | UO-31 renal 88.1% | TK-10 renal 111% | ACHN renal 100% | CAKI-1 renal 97.1% | A498 renal 105% | CCRF-CEM leukemia 102% | MOLT-4 leukemia 110% | SR leukemia 109% | RPMI-8226 leukemia 105% | OVCAR-8 ovarian 101% | OVCAR-5 ovarian 104% | OVCAR-4 ovarian 104% | SK-OV-3 ovarian 114% | IGROV1 ovarian 98.3% | OVCAR-3 ovarian 106% | HS 578T breast 113% | NCI/ADR-RES ovarian 103%

CCN(CC)CCCC(C)NCC(=O)NC(c1ccc2c(c1)OCO2)c1cc(Cl)c2cccnc2c1O (stereo not drawn)
active: UO-31 renal 3.38% | CAKI-1 renal 1.43%
inactive: SK-MEL-2 melanoma 81.4% | EKVX NSCLC 26% | SN12C renal 38.1% | TK-10 renal 45.6% | ACHN renal 25.2% | A498 renal 81.1% | CCRF-CEM leukemia 16.5% | MOLT-4 leukemia 20.4% | SR leukemia 39.2% | RPMI-8226 leukemia 27.9% | OVCAR-8 ovarian 25.2% | OVCAR-5 ovarian 40.6% | OVCAR-4 ovarian 11.5% | SK-OV-3 ovarian 40.6% | IGROV1 ovarian 20.9% | OVCAR-3 ovarian 10.8% | HS 578T breast 79.7% | NCI/ADR-RES ovarian 38.6%

CC(C)N=C(N/C(N)=N/c1nc2ccccc2s1)NC(C)C
inactive: SK-MEL-2 melanoma 107% | EKVX NSCLC 67.6% | SN12C renal 45.6% | UO-31 renal 46.4% | TK-10 renal 80.6% | ACHN renal 55.4% | CAKI-1 renal 45.2% | A498 renal 72.8% | CCRF-CEM leukemia 52.9% | MOLT-4 leukemia 55.2% | SR leukemia 49.5% | RPMI-8226 leukemia 42.7% | OVCAR-8 ovarian 67.2% | OVCAR-5 ovarian 60.8% | OVCAR-4 ovarian 93.6% | SK-OV-3 ovarian 83.4% | IGROV1 ovarian 39.6% | OVCAR-3 ovarian 104% | HS 578T breast 75.9% | NCI/ADR-RES ovarian 63.7%

COc1ccc([C@H]2c3[nH]c4ccccc4c3C[C@@H]3C(=O)N(C4CCN(Cc5ccccc5)CC4)CC(=O)N23)c(OC)c1
inactive: SK-MEL-2 melanoma 103% | EKVX NSCLC 64.5% | SN12C renal 75.6% | UO-31 renal 42.6% | TK-10 renal 103% | ACHN renal 76% | CAKI-1 renal 56.4% | A498 renal 93.8% | CCRF-CEM leukemia 61.8% | MOLT-4 leukemia 45.1% | SR leukemia 29.9% | RPMI-8226 leukemia 52.9% | OVCAR-8 ovarian 88.7% | OVCAR-5 ovarian 90% | OVCAR-4 ovarian 82.7% | SK-OV-3 ovarian 93% | IGROV1 ovarian 50.6% | OVCAR-3 ovarian 80.4% | HS 578T breast 82.3% | NCI/ADR-RES ovarian 68.3%

CS(=O)(=O)c1ccc(-c2nn(-c3ccccc3)cc2/C=C/C(=O)c2ccc(Br)cc2)cc1
inactive: SK-MEL-2 melanoma 103% | EKVX NSCLC 87.5% | SN12C renal 88.1% | UO-31 renal 79.6% | TK-10 renal 107% | ACHN renal 94% | CAKI-1 renal 84.6% | A498 renal 84.1% | CCRF-CEM leukemia 41.8% | MOLT-4 leukemia 60.6% | SR leukemia 59.6% | RPMI-8226 leukemia 32.8% | OVCAR-8 ovarian 93.6% | OVCAR-5 ovarian 101% | OVCAR-4 ovarian 90.6% | SK-OV-3 ovarian 107% | IGROV1 ovarian 95% | OVCAR-3 ovarian 70.3% | HS 578T breast 117% | NCI/ADR-RES ovarian 85.2%

C#Cc1ccc(NC(=O)c2ccc(/C=C/C(=O)c3nccn3C)cc2)c(F)c1
inactive: SK-MEL-2 melanoma 103% | EKVX NSCLC 36% | SN12C renal 16.3% | UO-31 renal 41.8% | TK-10 renal 89.4% | ACHN renal 37.7% | CAKI-1 renal 37.3% | A498 renal 78.7% | MOLT-4 leukemia 16.2% | OVCAR-8 ovarian 21.4% | OVCAR-5 ovarian 40.7% | OVCAR-4 ovarian 42.3% | SK-OV-3 ovarian 65.3% | IGROV1 ovarian 23.9% | OVCAR-3 ovarian 12.6% | HS 578T breast 51.4% | NCI/ADR-RES ovarian 10.8%
active: CCRF-CEM leukemia 7.54% | SR leukemia 8.09% | RPMI-8226 leukemia -5.69%

Oc1ccc(-c2nnc(SCc3ccc(O)c4ncccc34)o2)cc1
active: SN12C renal 6.09% | UO-31 renal -5.74% | ACHN renal 3.36% | CAKI-1 renal 3.35% | A498 renal -8.21% | RPMI-8226 leukemia 4.27% | OVCAR-4 ovarian 9.9% | SK-OV-3 ovarian -3.56% | IGROV1 ovarian 3.93% | OVCAR-3 ovarian 6.01% | HS 578T breast -0.346% | NCI/ADR-RES ovarian 7.18%
inactive: SK-MEL-2 melanoma 17% | EKVX NSCLC 15.6% | TK-10 renal 13.6% | CCRF-CEM leukemia 12.1% | MOLT-4 leukemia 16.5% | SR leukemia 37.4% | OVCAR-8 ovarian 15.9% | OVCAR-5 ovarian 27.1%

CN1C(=O)N(C)C2C1NN=c1s/c(=C\c3ccccn3)c(=O)n12 (stereo not drawn)
inactive: SK-MEL-2 melanoma 103% | EKVX NSCLC 99.4% | SN12C renal 98.8% | UO-31 renal 91.3% | TK-10 renal 104% | ACHN renal 104% | CAKI-1 renal 100% | A498 renal 105% | CCRF-CEM leukemia 101% | MOLT-4 leukemia 107% | SR leukemia 114% | RPMI-8226 leukemia 101% | OVCAR-8 ovarian 101% | OVCAR-5 ovarian 109% | OVCAR-4 ovarian 105% | SK-OV-3 ovarian 110% | IGROV1 ovarian 102% | OVCAR-3 ovarian 115% | HS 578T breast 104%

Oc1ccccc1-c1nnc(SCc2ccc(O)c3ncccc23)n1-c1ccccc1
active: EKVX NSCLC -0.459% | UO-31 renal -9.38% | ACHN renal 8.88% | A498 renal -6.54% | CCRF-CEM leukemia 7.6% | SK-OV-3 ovarian 8.88% | IGROV1 ovarian 6.65% | NCI/ADR-RES ovarian 6.23%
inactive: SK-MEL-2 melanoma 23.1% | SN12C renal 14.5% | TK-10 renal 18.9% | CAKI-1 renal 11.3% | MOLT-4 leukemia 18% | SR leukemia 25.2% | RPMI-8226 leukemia 12.2% | OVCAR-8 ovarian 15.5% | OVCAR-5 ovarian 33% | OVCAR-4 ovarian 16.3% | OVCAR-3 ovarian 18.7% | HS 578T breast 21.3%

Oc1ccc(CSc2nnc(-c3ccc(Cl)cc3)o2)c2cccnc12
active: UO-31 renal 2.83% | HS 578T breast 1.27% | NCI/ADR-RES ovarian 9.8%
inactive: SK-MEL-2 melanoma 54.9% | EKVX NSCLC 34% | SN12C renal 37.4% | TK-10 renal 39.1% | ACHN renal 11.4% | CAKI-1 renal 20.2% | A498 renal 75.5% | CCRF-CEM leukemia 13.3% | MOLT-4 leukemia 15.3% | SR leukemia 34.3% | RPMI-8226 leukemia 18.6% | OVCAR-8 ovarian 18.9% | OVCAR-5 ovarian 73.1% | OVCAR-4 ovarian 19.8% | SK-OV-3 ovarian 20.3% | IGROV1 ovarian 16.4% | OVCAR-3 ovarian 30.8%

Nc1ccc(-c2nnc(SCc3ccc(O)c4ncccc34)o2)cc1
inactive: SR leukemia 18.8% | OVCAR-5 ovarian 25%
active: SK-MEL-2 melanoma 3.45% | EKVX NSCLC -5.86% | SN12C renal 6.01% | UO-31 renal -12.5% | TK-10 renal 1.68% | ACHN renal 2.17% | CAKI-1 renal 4.38% | A498 renal -40.1% | CCRF-CEM leukemia 5.03% | MOLT-4 leukemia 5.7% | RPMI-8226 leukemia -9.68% | OVCAR-8 ovarian 8.94% | OVCAR-4 ovarian -1.57% | SK-OV-3 ovarian -15.3% | IGROV1 ovarian 0.429% | OVCAR-3 ovarian 7.75% | HS 578T breast -12.6% | NCI/ADR-RES ovarian -9.89%

COc1ccccc1N1CCN(C2=NN=C(c3cccc(Cl)c3)c3ccccc3C2)CC1
inactive: EKVX NSCLC 40.9% | SN12C renal 21.2% | UO-31 renal 24% | TK-10 renal 27.8% | ACHN renal 28.5% | CAKI-1 renal 29.7% | CCRF-CEM leukemia 10.1% | MOLT-4 leukemia 17.6% | OVCAR-8 ovarian 13% | OVCAR-5 ovarian 40.4% | OVCAR-4 ovarian 38.6% | SK-OV-3 ovarian 13.7% | IGROV1 ovarian 21.4% | HS 578T breast 18.9% | NCI/ADR-RES ovarian 10.7%
active: SK-MEL-2 melanoma 0.738% | A498 renal -16.6% | SR leukemia -15.3% | RPMI-8226 leukemia 9.68% | OVCAR-3 ovarian -31.2%

COc1cc(/C=C2\SC(=O)NC2=O)ccc1OCC(=O)Nc1ccc(C(=O)/C=C/c2cc3ccccc3nc2Cl)cc1
inactive: SK-MEL-2 melanoma 103% | EKVX NSCLC 77% | SN12C renal 93.5% | UO-31 renal 66.1% | TK-10 renal 104% | ACHN renal 93.8% | CAKI-1 renal 80.3% | A498 renal 111% | CCRF-CEM leukemia 57.2% | MOLT-4 leukemia 51.4% | SR leukemia 27.7% | OVCAR-8 ovarian 84% | OVCAR-5 ovarian 109% | OVCAR-4 ovarian 52.9% | SK-OV-3 ovarian 104% | IGROV1 ovarian 92.6% | OVCAR-3 ovarian 104% | HS 578T breast 99.1%
active: RPMI-8226 leukemia -1.87%

O=c1oc2ccc(-c3ccc(F)cc3F)cc2c(=O)n1-c1ccc(F)c(F)c1
inactive: TK-10 renal 10.8% | CCRF-CEM leukemia 16.4% | SR leukemia 27.5% | OVCAR-5 ovarian 12.9% | IGROV1 ovarian 15.1%
active: SK-MEL-2 melanoma -14.3% | EKVX NSCLC 9.2% | SN12C renal 2.02% | UO-31 renal -12.4% | ACHN renal 2.6% | CAKI-1 renal -15.4% | A498 renal -42.6% | MOLT-4 leukemia 6.43% | RPMI-8226 leukemia -19.1% | OVCAR-8 ovarian 8.19% | OVCAR-4 ovarian 9.07% | SK-OV-3 ovarian 6.15% | OVCAR-3 ovarian 5.59% | HS 578T breast 1.72% | NCI/ADR-RES ovarian 3.65%
